Assay results as given in PubChem BioAssay (EPA / NIEHS).
Values joined by “and” are separate entries in the source; they are usually repeats but may differ in a detail not shown here. Identical values can stand only once. Results filed as inconclusive are left out. Active and inactive are the calls of the source. The calls were made as follows, unless noted: active = hit-call score of the fitted dose curve at least 0.9, where 1 is the maximum; inconclusive = response in the unintended direction; inactive = score below 0.9.

Experiments:
[1] = read-out: Transforming Growth Factor (TGFA), TGFA (gene 7039); experiment: LTEA_HepaRG_TGFA: Life Technologies and Expression Analysis (LTEA) Assay for Transforming Growth Factor (TGFA) using HepaRG (AID 2283532; active = hit-call score of the fitted dose curve at least 0.9, where 1 is the maximum; inactive = score below 0.9); conditions: mRNA level, 48 h; actives raise or lower the signal
Outline: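 TGFA transcript quantified by qRT-PCR (Fluidigm arrays) against three housekeeping genes, after 48 hours chemical treatment of HepaRG cells. Top concentration 100 uM with half-log dilutions, 8 points, duplicates, 0.5% DMSO.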

[2] = read-out: Transforming Growth Factor (TGFB1), TGFB1 (gene 7040); experiment: LTEA_HepaRG_TGFB1: Life Technologies and Expression Analysis (LTEA) Assay for Transforming Growth Factor (TGFB1) Transporter using HepaRG (AID 2283533; active = hit-call score of the fitted dose curve at least 0.9, where 1 is the maximum; inactive = score below 0.9); conditions: mRNA level, 48 h; actives raise or lower the signal
Outline: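 HepaRG, 48 h post-plating, switched to serum-free induction medium; chemicals 100 uM top, half-log, 8 pts, 0.5% DMSO, dup; 48 h exposure; RNA → Fluidigm TaqMan qRT-PCR; norm ACTB/GAPDH/POLR2A; bidirectional fit vs DMSO.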

TIMP1, TIMP1 (gene 7076) = experiment: LTEA_HepaRG_TIMP1: Life Technologies and Expression Analysis (LTEA) Assay for TIMP1 using HepaRG (AID 2283534; active = hit-call score of the fitted dose curve at least 0.9, where 1 is the maximum; inactive = score below 0.9); conditions: mRNA level, 48 h; actives raise or lower the signal
Outline: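 Readout is TIMP1 mRNA level measured by qRT-PCR and normalized to three housekeeping genes. Human HepaRG cells were treated for 48 h in duplicate at eight concentrations up to 100 uM (0.5% DMSO); gain or loss fitted against DMSO.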

[3] = read-out: Tumor necrosis factor receptor 1 (TNFRSF1A), TNFRSF1A (gene 7132); experiment: LTEA_HepaRG_TNFRSF1A: Life Technologies and Expression Analysis (LTEA) Assay for Tumor necrosis factor receptor 1 (TNFRSF1A) using HepaRG (AID 2283535; active = hit-call score of the fitted dose curve at least 0.9, where 1 is the maximum; inactive = score below 0.9); conditions: mRNA level, 48 h; actives raise or lower the signal
Outline: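 Read-out is TNFRSF1A transcript level by TaqMan qRT-PCR, normalized to three housekeeping genes, scored as gain or loss of signal versus 0.5% DMSO. Human HepaRG cells received test chemicals for 48 h at up to 100 uM (half-log series).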

[4] = read-out: Thyroid Hormone Responsive (THRSP), THRSP (gene 7069); experiment: LTEA_HepaRG_THRSP: Life Technologies and Expression Analysis (LTEA) Assay for Thyroid Hormone Responsive (THRSP) using HepaRG (AID 2283536; active = hit-call score of the fitted dose curve at least 0.9, where 1 is the maximum; inactive = score below 0.9); conditions: mRNA level, 48 h; actives raise or lower the signal
Outline: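 THRSP transcript quantified by Fluidigm qRT-PCR against three housekeeping genes after 48 h chemical exposure of HepaRG cells in serum-free induction medium; eight-point half-log series, top 100 uM, 0.5% DMSO vehicle, duplicate wells.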

[5] = read-out: Cellular tumor antigen p53 (Homo sapiens) (UniProt P04637); experiment: LTEA_HepaRG_TP53: Life Technologies and Expression Analysis (LTEA) Assay for Tumor Protein P53 (TP53) using HepaRG (AID 2283537; active = hit-call score of the fitted dose curve at least 0.9, where 1 is the maximum; inactive = score below 0.9); conditions: mRNA level, 48 h; actives raise or lower the signal
Outline: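 Differentiated HepaRG cells in serum-free induction medium exposed 48 h in duplicate to 8 half-log concentrations, top 100 uM, 0.5% DMSO. TP53 mRNA by TaqMan qRT-PCR (Fluidigm), normalized to ACTB, GAPDH, POLR2A; fitted bidirectionally versus DMSO.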

[6] = read-out: UDP glucuronosyltransferase (UGT1A1), UGT1A1 (gene 54658); experiment: LTEA_HepaRG_UGT1A1: Life Technologies and Expression Analysis (LTEA) Assay for UDP glucuronosyltransferase (UGT1A1) using HepaRG (AID 2283538; active = hit-call score of the fitted dose curve at least 0.9, where 1 is the maximum; inactive = score below 0.9); conditions: mRNA level, 48 h; actives raise or lower the signal
Outline: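 UGT1A1 transcript level, measured by qRT-PCR with three housekeeping genes for normalization, after 48 h treatment of human HepaRG cells (0.5% DMSO, duplicates, up to 100 uM, half-log steps, 8 points). Curves fit both directions against DMSO baseline.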

[7] = read-out: UDP glucuronosyltransferase (UGT1A6), UGT1A6 (gene 54578); experiment: LTEA_HepaRG_UGT1A6: Life Technologies and Expression Analysis (LTEA) Assay for UDP glucuronosyltransferase (UGT1A6) using HepaRG (AID 2283539; active = hit-call score of the fitted dose curve at least 0.9, where 1 is the maximum; inactive = score below 0.9); conditions: mRNA level, 48 h; actives raise or lower the signal
Outline: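 HepaRG, 48 h post-plating switch to serum-free induction medium; chemical 48 h, 100 uM top, half-log x8, duplicate, 0.5% DMSO. Phenobarbital 1mM induction control. UGT1A6 mRNA by TaqMan qRT-PCR; gain/loss fit vs DMSO.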

[8] = LTEA_HepaRG_LDH_cytotoxicity: Cytotoxicity Assessment in the Life Technologies and Expression Analysis (LTEA) Assay (AID 2283563);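 as to AC50: LDH activity released into spent culture medium as a marker of cell death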
Outline: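 Cells were thawed and plated for 48 h. Medium was then replaced with serum-free induction medium. Chemicals (8 half-log points, maximum 100 uM, 0.5% DMSO) were added in duplicate for 48 h, after which spent medium was assayed for LDH.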

[9] = ATG_XTT_Cytotoxicity: Cytotoxicity Assessment in the Attagene TRANS-FACTORIAL HepG2 Assay (AID 2283584)
Outline: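 Cells: human HepG2, transiently transfected with MRTU reporter constructs. Exposure 24 h. Readout: XTT, cell number. Baseline/neg ctrl DMSO; loss-of-signal scored.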

[10] = TOX21_p53_BLA_p2_viability: Viability Assessment in the Tox21 HCT-116 p53 Agonism Beta-lactamase Assay, Phase 2 (AID 2283591);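 also: compound exposure lasted 16 h at 37 °C; actives lower the ATP signal meaning cytotoxicity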
Outline: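 Cytotoxicity readout: CellTiter-Glo ATP luminescence, 30 min at room temperature, after the beta-lactamase read. Cells were HCT116 exposed 16 h at 37C to compounds pin-transferred at 217-fold dilution from DMSO stocks.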

[11] = biological target: Cellular tumor antigen p53 (Homo sapiens) (UniProt P04637); experiment: TOX21_p53_BLA_p2_ratio: Tox21 HCT-116 p53 Agonism Beta-lactamase Assay, Ratio, Phase 2 (AID 2283592)
Outline: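 Plated HCT116 p53-bla cells (4000/well) received compound after 5 h, then 16 h at 37C/5% CO2. CCF4-AM added, 2 h RT. Ratio of 460 to 530 nm emission taken as the p53 reporter signal.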

[12] = biological target: Cellular tumor antigen p53 (Homo sapiens) (UniProt P04637); experiment: TOX21_p53_BLA_p3_ratio: Tox21 HCT-116 p53 Agonism Beta-lactamase Assay, Ratio, Phase 3 (AID 2283596)
Outline: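 Cells were seeded at 4000/well, rested 5 h at 37C, then dosed with DMSO compound solutions (217-fold dilution) for 16 h. CCF4-AM substrate was loaded for 2 h at room temperature, and the 460/530 nm emission ratio was fitted for gain of signal versus DMSO.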

[13] = TOX21_p53_BLA_p4_viability: Viability Assessment in the Tox21 HCT-116 p53 Agonism Beta-lactamase Assay, Phase 4 (AID 2283597);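 also: hits lower the luminescence signal meaning cytotoxicity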
Outline: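 Readout: ATP luminescence (CellTiter-Glo), measured 30 min after reagent addition at RT. The reagent followed a 2 h CCF4-AM incubation, and the cells had been exposed to compound for 16 h at 37C.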

[14] = biological target: Cellular tumor antigen p53 (Homo sapiens) (UniProt P04637); experiment: TOX21_p53_BLA_p5_ratio: Tox21 HCT-116 p53 Agonism Beta-lactamase Assay, Ratio, Phase 5 (AID 2283599)
Outline: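 Beta-lactamase reporter ratio (blue 460 nm over green 530 nm, 405 nm excitation) after 2 h CCF4-AM loading, in HCT-116 cells exposed 16 h at 37 C to compounds pinned at 217-fold dilution. Increases relative to DMSO baseline scored.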

[15] = TOX21_p53_BLA_p5_viability: Viability Assessment in the Tox21 HCT-116 p53 Agonism Beta-lactamase Assay, Phase 5 (AID 2283600)
Outline: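 Workflow: seed 4000 cells per well, wait 5 h, add compounds (DMSO, 217-fold dilution), incubate 16 h, load CCF4-AM 2 h, add CellTiter-Glo, read luminescence after 30 min.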

[16] = Tanguay_ZF_120hpf_MORT_legacy: (Legacy) Oregon State University Tanguay Lab 120 Hour Post-fertilization zebrafish Assay for Mortality (AID 2283633);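 as to AC50: fitted as increase in binary mortality versus DMSO negative control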
Outline: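 5D WT zebrafish, chorion removed 4 hpf; 1 embryo/well from 6 hpf; static exposure to 120 hpf, 28C, dark, sealed. Final DMSO 0.64%. Readout: binary mortality, brightfield, 24 + 120 hpf; DMSO as negative control.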

[17] = read-out: X-box binding protein 1 (XBP1), XBP1 (gene 7494); experiment: LTEA_HepaRG_XBP1: Life Technologies and Expression Analysis (LTEA) Assay for X-box binding protein 1 (XBP1) using HepaRG (AID 2283540; active = hit-call score of the fitted dose curve at least 0.9, where 1 is the maximum; inactive = score below 0.9); conditions: mRNA level, 48 h; actives raise or lower the signal
Outline: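 Transcript levels of XBP1, measured by qRT-PCR and normalised to three housekeeping genes, were fitted bidirectionally relative to 0.5% DMSO controls. Human HepaRG cells received eight-point half-log dilutions from 100 uM for 48 h.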

[18] = TOX21_p53_BLA_p3_viability: Viability Assessment in the Tox21 HCT-116 p53 Agonism Beta-lactamase Assay, Phase 3 (AID 2283593);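 also: cells exposed to compound for 16 h before reading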
Outline: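 Cellular ATP was quantified by CellTiter-Glo luminescence, read after 30 min at room temperature. Beforehand, HCT116 cells (4000/well) received compound 5 h post-seeding, 217-fold diluted from DMSO, then incubated 16 h at 37C.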

[19] = biological target: Cellular tumor antigen p53 (Homo sapiens) (UniProt P04637); experiment: TOX21_p53_BLA_p4_ratio: Tox21 HCT-116 p53 Agonism Beta-lactamase Assay, Ratio, Phase 4 (AID 2283601)
Outline: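 Signal is the blue/green (460nm/530nm) ratio of cleaved versus uncleaved CCF4-AM substrate, read after 2 h substrate loading. Cells were HCT116 carrying the p53-responsive beta-lactamase reporter, dosed 16 h at 37C, 5% CO2; CellTiter-Glo measured in parallel.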

Measured: AC50

Chain of Cellular tumor antigen p53 (Homo sapiens) (P04637 whole entry, looked up): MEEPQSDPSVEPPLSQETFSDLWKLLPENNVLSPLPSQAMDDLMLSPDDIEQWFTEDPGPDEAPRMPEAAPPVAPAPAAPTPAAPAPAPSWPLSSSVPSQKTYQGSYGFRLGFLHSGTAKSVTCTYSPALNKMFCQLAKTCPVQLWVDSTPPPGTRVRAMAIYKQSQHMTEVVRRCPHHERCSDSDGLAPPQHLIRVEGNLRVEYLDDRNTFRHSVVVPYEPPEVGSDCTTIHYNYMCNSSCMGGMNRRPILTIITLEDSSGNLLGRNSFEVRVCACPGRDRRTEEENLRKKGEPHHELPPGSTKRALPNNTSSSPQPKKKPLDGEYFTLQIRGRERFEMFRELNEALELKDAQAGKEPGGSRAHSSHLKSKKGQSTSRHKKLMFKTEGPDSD

O=C1O[C@H]([C@@H](O)CO)C(O)=C1O
not listed: [17] | [18] | [19]
inactive: all other assays above

CCN(CC)C(=O)c1cc(S(=O)(=O)Cc2ccccc2)c(N2CCC(c3ccccc3)CC2)cc1N(CC)CCN(C)C
active: [1] 27.9 µM | [3] 30.1 µM | [4] 6.01 µM | [5] 30.7 µM | [6] 19 µM | [7] 30 µM | [17] 28.8 µM | [8] 31.1 µM | [10] 29.4 µM and 33.5 µM | [13] 17.9 µM and 25.1 µM | [15] 40.1 µM | [16] 11.7 µM
inactive: [2] | TIMP1, TIMP1 (gene 7076) | [11] | [12] | [14]

CCCCCCCCN(C)CCCCCCCC
not listed: [9] | [10] | [14] | [15] | [19]
inactive: all other assays above

COCC(C)OCC(C)OCC(C)O (stereo not drawn)
not listed: [10] | [11] | [12] | [13] | [14] | [15] | [18] | [19]
inactive: all other assays above

O=C=NCCCCCCN=C=O
not listed: [9] | [10] | [13] | [18] | [19]
inactive: all other assays above

NCc1cccc(C2CCN(C(=O)c3ccc(C#Cc4ccccc4F)o3)CC2)c1
inactive: [1] | [2] | [5] | [17] | [15]
active: TIMP1, TIMP1 (gene 7076) 85.9 µM | [3] 91.9 µM | [4] 83.9 µM | [6] 86.3 µM | [7] 93.1 µM | [8] 81.4 µM | [10] 68.9 µM | [11] 86.2 µM | [18] 72.2 µM | [12] 86.8 µM | [13] 65.6 µM | [14] 82.9 µM | [16] 12 µM

CC(C)(O)c1ccc(CNC(=O)c2cccnc2Oc2ccc3nonc3c2)cc1
active: [4] 60.8 µM | [6] 9.41 µM
not listed: [9] | [13] | [15] | [18]
inactive: all other assays above

Clc1cc(Cl)c2c(c1)N=C1CCCCCN1C2
not listed: [9] | [15] | [19]
inactive: all other assays above

CCCCCCCCCCCCO
not listed: [9] | [13] | [18] | [19]
inactive: all other assays above
